From article PMC7862700, “An all-to-all approach to the identification of sequence-specific readers for epigenetic DNA modifications on cytosine” come the findings set out here.

Common to all, as to experiment: DAPPL (digital affinity profiling via proximity ligation, sequencing); 10 mM Tris-HCl pH 7.5, 50 mM NaCl, 1 mM DTT, 4% glycerol, room temperature, 30 min; GST-TFs on glutathione beads, 16-mer random dsDNA library, 0.1% formaldehyde crosslink after washing; high values mean tight binding
For one assay, the target named is T1, FEV (Homo sapiens, UniProt Q99581 1-238).
T1 sequence: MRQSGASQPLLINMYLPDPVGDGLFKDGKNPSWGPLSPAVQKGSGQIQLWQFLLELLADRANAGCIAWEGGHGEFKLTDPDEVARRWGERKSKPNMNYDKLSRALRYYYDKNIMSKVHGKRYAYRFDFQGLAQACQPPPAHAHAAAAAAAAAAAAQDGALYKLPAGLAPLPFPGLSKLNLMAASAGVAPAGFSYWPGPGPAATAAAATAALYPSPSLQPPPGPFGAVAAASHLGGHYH
To be noted: protein: recombinant; tags: N-terminal GST; dsDNA, one strand shown. The procedure, abridged: (§1)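 Binding signal is each hexamer's read frequency for a factor divided by its frequency in the tag-only sample. The factors were GST-fused human transcription factors from yeast, captured on glutathione beads, DNA-barcoded and pooled with that sample. Pools were incubated with 200 nmole of a random double-stranded 16-mer DNA library in Tris/NaCl/DTT/glycerol buffer at room temperature for 30 min, then washed, crosslinked with 0.1% formaldehyde, proximity-ligated with BsaI/T4 ligase (1 h, 37 °C), PCR-amplified and sequenced on an Illumina NextSeq500.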

The target of a further assay is ETV5 (Homo sapiens, UniProt P41161 1-510). The following applies: protein: recombinant; tags: N-terminal GST; dsDNA, one strand shown. The method in brief:
as §1

In a further assay the target is HSF1 (Homo sapiens, UniProt Q00613 1-529). To be noted: protein: recombinant; tags: N-terminal GST; chain copies: 3; dsDNA, one strand shown. The method in brief:
as §1

The next assay deals with T2, SPIC (Homo sapiens, UniProt Q8N5J4 1-248).
T2 sequence: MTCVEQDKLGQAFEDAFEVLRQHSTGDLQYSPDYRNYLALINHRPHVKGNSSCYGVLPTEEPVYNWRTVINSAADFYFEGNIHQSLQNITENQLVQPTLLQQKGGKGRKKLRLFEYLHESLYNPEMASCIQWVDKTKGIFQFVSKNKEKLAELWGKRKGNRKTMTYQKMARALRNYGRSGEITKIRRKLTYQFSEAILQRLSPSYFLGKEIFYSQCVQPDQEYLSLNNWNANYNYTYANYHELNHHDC
The following applies: protein: recombinant; tags: N-terminal GST; dsDNA, one strand shown. The method in brief: as §1

The target of a further assay is ELF4 (Homo sapiens, UniProt Q99607 1-663). The following applies: protein: recombinant; tags: N-terminal GST; dsDNA, one strand shown. The method in brief:
as §1

The next assay concerns the target T3, ELK4 (Homo sapiens, UniProt P28324-2 1-405).
T3 sequence: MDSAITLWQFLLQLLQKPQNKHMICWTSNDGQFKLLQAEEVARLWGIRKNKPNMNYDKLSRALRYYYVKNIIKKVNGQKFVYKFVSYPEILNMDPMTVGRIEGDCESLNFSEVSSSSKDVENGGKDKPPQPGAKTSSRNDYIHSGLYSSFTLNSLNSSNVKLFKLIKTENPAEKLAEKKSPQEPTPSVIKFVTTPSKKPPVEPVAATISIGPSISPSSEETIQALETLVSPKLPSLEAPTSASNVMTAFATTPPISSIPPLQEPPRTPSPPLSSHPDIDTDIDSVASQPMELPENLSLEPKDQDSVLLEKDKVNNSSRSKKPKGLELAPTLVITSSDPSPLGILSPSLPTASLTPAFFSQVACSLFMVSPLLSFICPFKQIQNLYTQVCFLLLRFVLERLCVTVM
The following applies: protein: recombinant; tags: N-terminal GST; dsDNA, one strand shown. The procedure, abridged:
as §1

For the next assay, the target named is T4, ETV2 (Homo sapiens, UniProt O00321 1-342).
T4 sequence: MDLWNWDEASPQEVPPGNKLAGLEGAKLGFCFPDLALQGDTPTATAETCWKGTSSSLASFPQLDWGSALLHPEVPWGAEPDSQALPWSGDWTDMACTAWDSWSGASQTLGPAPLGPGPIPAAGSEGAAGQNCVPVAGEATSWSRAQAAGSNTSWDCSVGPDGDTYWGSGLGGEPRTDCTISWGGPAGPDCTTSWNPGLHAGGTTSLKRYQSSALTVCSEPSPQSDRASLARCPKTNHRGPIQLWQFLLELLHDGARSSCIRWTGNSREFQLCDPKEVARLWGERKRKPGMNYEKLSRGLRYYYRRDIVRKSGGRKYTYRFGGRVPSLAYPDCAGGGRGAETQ
The following applies: protein: recombinant; tags: N-terminal GST; dsDNA, one strand shown. The method in brief: as §1

Another assay deals with T5, ELF3 (Homo sapiens, UniProt P78545 1-371).
T5 sequence: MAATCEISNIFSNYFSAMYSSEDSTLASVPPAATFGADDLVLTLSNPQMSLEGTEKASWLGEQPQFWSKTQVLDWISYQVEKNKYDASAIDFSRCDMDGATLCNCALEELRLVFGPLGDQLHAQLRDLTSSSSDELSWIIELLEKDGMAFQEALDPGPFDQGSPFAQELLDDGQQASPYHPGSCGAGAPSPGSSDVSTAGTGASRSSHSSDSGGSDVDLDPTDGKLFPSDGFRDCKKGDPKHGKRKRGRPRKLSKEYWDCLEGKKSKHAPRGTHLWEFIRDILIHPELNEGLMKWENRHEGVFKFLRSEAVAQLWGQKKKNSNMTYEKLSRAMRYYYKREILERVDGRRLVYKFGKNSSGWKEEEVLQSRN
To be noted: protein: recombinant; tags: N-terminal GST; dsDNA, one strand shown. The method in brief:
as §1

For a further assay, the target named is CRX (Homo sapiens, UniProt O43186 1-299). To be noted: protein: recombinant; tags: N-terminal GST; dsDNA, one strand shown. The procedure, abridged:
as §1

The next assay has as its target ETV1 (Homo sapiens, UniProt P50549 1-477). The following applies: protein: recombinant; tags: N-terminal GST; dsDNA, one strand shown. The procedure, abridged:
as §1

Another assay deals with T6, ERF (Homo sapiens, UniProt P50548 1-548).
T6 sequence: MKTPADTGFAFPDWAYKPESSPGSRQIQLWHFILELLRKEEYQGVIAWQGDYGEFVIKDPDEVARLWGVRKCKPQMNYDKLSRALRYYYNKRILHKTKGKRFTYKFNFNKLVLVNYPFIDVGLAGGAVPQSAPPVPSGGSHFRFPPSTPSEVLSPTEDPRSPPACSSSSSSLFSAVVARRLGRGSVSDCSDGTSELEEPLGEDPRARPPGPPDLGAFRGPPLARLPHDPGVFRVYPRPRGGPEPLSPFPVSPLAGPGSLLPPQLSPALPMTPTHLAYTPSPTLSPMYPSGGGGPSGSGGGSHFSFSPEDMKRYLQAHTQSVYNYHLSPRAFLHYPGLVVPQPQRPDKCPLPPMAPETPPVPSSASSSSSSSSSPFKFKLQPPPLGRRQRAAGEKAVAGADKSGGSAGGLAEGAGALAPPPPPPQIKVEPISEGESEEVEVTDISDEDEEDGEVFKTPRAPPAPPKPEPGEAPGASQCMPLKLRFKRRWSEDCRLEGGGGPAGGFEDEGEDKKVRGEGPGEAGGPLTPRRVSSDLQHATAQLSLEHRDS
The following applies: protein: recombinant; tags: N-terminal GST; dsDNA, one strand shown. The method in brief: as §1

For the next assay, the target named is T7, ETV3L (Homo sapiens, UniProt Q6ZN32 1-361).
T7 sequence: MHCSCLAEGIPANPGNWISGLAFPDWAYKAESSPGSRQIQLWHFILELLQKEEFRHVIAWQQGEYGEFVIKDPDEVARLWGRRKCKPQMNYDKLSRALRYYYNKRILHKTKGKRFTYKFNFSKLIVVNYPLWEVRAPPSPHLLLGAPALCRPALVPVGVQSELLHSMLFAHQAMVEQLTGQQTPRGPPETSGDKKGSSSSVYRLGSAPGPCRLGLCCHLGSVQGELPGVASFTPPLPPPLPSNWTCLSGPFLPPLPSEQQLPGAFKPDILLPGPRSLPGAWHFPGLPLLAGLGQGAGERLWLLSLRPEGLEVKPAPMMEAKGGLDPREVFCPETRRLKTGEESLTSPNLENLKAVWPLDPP
The following applies: protein: recombinant; tags: N-terminal GST; dsDNA, one strand shown. The method in brief: as §1

In the next assay the target is T8, ETS2 (Homo sapiens, UniProt P15036 1-469).
T8 sequence: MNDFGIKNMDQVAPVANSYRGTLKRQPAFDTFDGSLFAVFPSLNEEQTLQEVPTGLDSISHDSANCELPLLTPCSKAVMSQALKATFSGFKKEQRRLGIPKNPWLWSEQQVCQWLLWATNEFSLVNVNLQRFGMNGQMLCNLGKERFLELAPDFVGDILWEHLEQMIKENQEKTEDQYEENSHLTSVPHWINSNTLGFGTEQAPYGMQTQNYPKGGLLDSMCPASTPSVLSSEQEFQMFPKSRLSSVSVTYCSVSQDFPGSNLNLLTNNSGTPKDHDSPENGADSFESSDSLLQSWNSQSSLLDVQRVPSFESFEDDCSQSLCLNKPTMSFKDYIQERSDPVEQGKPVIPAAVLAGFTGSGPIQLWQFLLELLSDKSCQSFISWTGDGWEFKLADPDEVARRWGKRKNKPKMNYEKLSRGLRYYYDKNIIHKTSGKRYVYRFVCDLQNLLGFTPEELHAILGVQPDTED
To be noted: protein: recombinant; tags: N-terminal GST; dsDNA, one strand shown. The method in brief: as §1

The next assay deals with T9, SPDEF (Homo sapiens, UniProt O95238 1-335).
T9 sequence: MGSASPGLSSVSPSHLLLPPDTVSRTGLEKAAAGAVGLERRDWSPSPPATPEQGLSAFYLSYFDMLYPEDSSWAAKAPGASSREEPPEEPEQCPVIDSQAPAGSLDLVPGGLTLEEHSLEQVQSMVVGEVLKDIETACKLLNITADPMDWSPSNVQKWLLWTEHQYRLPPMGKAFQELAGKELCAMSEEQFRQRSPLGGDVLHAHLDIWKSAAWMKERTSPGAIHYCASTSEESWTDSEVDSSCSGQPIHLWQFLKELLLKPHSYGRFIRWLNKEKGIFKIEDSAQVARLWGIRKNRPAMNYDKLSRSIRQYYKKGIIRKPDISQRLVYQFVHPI
The following applies: protein: recombinant; tags: N-terminal GST; dsDNA, one strand shown. The method in brief:
as §1

In a further assay the target is T10, ETV7 (Homo sapiens, UniProt Q9Y603 1-341).
T10 sequence: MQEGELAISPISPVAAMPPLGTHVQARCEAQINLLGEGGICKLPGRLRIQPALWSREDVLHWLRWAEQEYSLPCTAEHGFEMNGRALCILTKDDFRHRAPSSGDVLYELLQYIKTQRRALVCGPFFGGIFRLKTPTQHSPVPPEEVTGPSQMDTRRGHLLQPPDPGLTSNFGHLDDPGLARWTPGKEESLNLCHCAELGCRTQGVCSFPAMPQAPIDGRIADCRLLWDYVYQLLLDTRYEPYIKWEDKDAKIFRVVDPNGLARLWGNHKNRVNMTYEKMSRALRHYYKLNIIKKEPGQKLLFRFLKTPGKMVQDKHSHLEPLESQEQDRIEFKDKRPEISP
The following applies: protein: recombinant; tags: N-terminal GST; dsDNA, one strand shown. The method in brief:
as §1

The next assay concerns the target T11, ELF5 (Homo sapiens, UniProt Q9UKW6-2 1-255).
T11 sequence: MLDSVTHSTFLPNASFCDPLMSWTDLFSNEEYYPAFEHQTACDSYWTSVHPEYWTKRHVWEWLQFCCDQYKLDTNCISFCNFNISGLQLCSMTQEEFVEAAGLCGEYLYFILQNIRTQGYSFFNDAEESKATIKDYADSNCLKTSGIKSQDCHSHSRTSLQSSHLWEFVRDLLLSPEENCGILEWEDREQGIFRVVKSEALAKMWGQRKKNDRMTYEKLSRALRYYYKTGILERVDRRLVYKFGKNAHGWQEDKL
To be noted: protein: recombinant; tags: N-terminal GST; dsDNA, one strand shown. The procedure, abridged:
as §1

The next assay deals with T12, ETV3 (Homo sapiens, UniProt P41162-2 1-143).
T12 sequence: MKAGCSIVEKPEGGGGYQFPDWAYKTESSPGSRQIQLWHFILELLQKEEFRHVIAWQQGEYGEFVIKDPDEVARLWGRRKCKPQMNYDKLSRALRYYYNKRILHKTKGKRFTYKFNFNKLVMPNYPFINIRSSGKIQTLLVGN
To be noted: protein: recombinant; tags: N-terminal GST; dsDNA, one strand shown. The procedure, abridged:
as §1

A further assay has as its target ETV6 (Homo sapiens, UniProt P41212 1-452). To be noted: protein: recombinant; tags: N-terminal GST; dsDNA, one strand shown. The procedure, abridged: as §1

Sequence of ETV1 (P50549 whole entry): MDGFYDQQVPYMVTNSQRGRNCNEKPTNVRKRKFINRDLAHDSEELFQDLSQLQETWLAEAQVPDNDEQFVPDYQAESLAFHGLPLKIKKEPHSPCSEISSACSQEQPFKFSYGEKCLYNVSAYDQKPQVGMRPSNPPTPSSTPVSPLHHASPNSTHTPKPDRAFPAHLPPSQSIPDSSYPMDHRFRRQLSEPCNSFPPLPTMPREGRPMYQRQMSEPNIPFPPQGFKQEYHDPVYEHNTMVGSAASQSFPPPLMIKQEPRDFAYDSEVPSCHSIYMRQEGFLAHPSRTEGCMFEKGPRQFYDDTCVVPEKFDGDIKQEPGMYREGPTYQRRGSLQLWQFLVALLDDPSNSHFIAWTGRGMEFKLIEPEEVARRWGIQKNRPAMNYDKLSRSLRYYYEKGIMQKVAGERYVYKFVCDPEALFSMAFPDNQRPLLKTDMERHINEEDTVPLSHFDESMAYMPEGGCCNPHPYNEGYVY
Sequence of ELF4 (Q99607 whole entry): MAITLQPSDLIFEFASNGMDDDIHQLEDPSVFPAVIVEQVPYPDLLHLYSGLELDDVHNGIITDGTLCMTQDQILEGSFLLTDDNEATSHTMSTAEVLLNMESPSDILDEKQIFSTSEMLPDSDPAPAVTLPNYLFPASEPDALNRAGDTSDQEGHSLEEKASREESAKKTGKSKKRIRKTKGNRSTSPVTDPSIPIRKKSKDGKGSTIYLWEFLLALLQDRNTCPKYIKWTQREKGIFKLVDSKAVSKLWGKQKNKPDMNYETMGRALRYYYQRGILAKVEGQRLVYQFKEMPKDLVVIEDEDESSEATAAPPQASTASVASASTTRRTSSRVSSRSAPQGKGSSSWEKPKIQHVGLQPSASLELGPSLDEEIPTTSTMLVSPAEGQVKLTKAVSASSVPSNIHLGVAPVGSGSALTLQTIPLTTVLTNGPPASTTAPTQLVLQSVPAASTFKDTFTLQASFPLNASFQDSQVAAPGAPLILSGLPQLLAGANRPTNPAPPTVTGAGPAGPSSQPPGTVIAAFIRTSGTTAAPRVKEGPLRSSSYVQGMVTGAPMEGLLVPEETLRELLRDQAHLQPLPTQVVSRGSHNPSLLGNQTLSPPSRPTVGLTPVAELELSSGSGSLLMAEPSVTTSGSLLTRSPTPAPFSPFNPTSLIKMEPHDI
Sequence of ETV6 (P41212 whole entry): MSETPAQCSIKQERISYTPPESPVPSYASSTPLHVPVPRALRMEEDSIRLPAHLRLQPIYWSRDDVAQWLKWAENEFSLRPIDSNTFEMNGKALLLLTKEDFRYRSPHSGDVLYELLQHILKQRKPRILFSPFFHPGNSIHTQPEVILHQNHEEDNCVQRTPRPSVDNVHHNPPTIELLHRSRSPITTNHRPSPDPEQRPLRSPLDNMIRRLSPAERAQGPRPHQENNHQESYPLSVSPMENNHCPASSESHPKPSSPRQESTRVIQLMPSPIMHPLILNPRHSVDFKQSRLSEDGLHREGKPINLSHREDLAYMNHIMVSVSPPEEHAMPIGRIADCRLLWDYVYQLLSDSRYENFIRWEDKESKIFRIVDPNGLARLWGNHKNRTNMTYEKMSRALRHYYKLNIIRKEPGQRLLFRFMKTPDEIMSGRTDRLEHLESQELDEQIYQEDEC
Sequence of HSF1 (Q00613 whole entry): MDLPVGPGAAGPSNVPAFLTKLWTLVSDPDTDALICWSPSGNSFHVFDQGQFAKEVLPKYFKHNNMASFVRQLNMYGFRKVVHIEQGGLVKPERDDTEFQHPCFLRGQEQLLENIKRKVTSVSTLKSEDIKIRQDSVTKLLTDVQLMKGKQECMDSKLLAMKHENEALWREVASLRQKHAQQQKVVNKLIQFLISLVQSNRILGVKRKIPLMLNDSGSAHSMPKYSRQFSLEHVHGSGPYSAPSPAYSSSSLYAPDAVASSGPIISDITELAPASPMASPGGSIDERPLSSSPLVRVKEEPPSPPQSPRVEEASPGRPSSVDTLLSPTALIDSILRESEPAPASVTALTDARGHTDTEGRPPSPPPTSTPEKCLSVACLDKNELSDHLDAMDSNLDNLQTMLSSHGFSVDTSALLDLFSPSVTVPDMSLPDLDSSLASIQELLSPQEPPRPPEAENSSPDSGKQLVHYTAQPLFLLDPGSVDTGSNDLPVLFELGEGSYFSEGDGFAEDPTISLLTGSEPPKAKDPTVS
Sequence of CRX (O43186 whole entry): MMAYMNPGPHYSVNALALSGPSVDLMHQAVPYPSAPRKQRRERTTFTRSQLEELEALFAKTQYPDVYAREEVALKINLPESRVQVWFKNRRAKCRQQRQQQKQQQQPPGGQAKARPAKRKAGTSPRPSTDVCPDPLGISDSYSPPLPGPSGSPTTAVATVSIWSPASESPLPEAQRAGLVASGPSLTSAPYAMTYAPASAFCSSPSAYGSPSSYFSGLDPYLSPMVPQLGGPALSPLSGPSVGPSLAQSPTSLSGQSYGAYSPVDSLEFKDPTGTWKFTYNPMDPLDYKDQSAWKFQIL
Sequence of ETV5 (P41161 whole entry): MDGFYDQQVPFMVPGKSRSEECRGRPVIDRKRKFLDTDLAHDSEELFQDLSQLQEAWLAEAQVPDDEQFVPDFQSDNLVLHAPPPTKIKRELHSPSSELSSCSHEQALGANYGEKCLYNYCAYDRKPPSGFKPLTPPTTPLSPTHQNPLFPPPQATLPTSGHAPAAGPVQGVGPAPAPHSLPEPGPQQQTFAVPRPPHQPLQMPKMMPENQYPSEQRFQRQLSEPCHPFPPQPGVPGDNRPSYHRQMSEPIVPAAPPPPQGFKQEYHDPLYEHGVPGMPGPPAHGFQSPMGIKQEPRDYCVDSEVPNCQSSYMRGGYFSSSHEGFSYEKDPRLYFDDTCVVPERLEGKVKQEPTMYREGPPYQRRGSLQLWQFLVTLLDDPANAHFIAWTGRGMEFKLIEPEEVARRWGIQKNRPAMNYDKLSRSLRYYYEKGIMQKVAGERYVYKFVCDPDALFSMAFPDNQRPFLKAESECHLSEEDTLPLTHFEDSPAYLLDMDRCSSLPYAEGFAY

As to CCGTCT, the binding signal with FEV was 1.3 fold enrichment (6-mer frequency, TF over GST control); with ETV5 it was 1.36 fold enrichment (6-mer frequency, TF over GST control); with HSF1 it was 1.29 fold enrichment (6-mer frequency, TF over GST control); with SPIC, 1.45 fold enrichment (6-mer frequency, TF over GST control); in the assay with ELF4, 1.37 fold enrichment (6-mer frequency, TF over GST control); in the assay with ELK4, 1.4 fold enrichment (6-mer frequency, TF over GST control). The binding signal is 1.32 fold enrichment (6-mer frequency, TF over GST control) with ETV2; 1.25 fold enrichment (6-mer frequency, TF over GST control) with ELF3; 1.26 fold enrichment (6-mer frequency, TF over GST control) with CRX; 1.38 fold enrichment (6-mer frequency, TF over GST control) with ETV1; 1.28 fold enrichment (6-mer frequency, TF over GST control) with ERF; 1.4 fold enrichment (6-mer frequency, TF over GST control) with ETV3L. Moreover, the binding signal with ETS2 was 1.29 fold enrichment (6-mer frequency, TF over GST control); with SPDEF, 1.42 fold enrichment (6-mer frequency, TF over GST control); in the assay with ETV7, 1.26 fold enrichment (6-mer frequency, TF over GST control); in the assay with ELF5, 1.39 fold enrichment (6-mer frequency, TF over GST control); in the assay with ETV3, 1.36 fold enrichment (6-mer frequency, TF over GST control); with ETV6, 1.39 fold enrichment (6-mer frequency, TF over GST control).
